# Laboratory results as given in PubChem BioAssay (Tox21).
# Values joined by “and” are separate entries in the source; they are usually repeats but may differ in a detail not shown here. Equal entries are not always repeated. Records with an inconclusive call do not appear. Some compounds were tested as several samples or in several runs, with calls that do not always agree. Active and inactive are the calls of the source. The call rests on the fitted dose curve; in most records, active means well fitted inhibition curve with a large enough effect in the repeat runs; inconclusive means weak or mixed curves; inactive means no such curve, though single readings can be large or run the other way.
# Biological target: Cytochrome P450 2D6 (Homo sapiens) (UniProt P10635)
# Assay: Cytochrome P450 Family 2 Subfamily D Member 6 (CYP2D6) small molecule antagonists: luciferase reporter qHTS assay (AID 1671196); further: nearly all actives have a fitted effect of over 50% in size
# Details: P450-Glo CYP2D6 enzyme assay, luciferin luminescence, 1 h; series mostly up to 115 µM
# Description: U.S. Tox21 Program National Center for Advancing Translational Sciences [NCATS] U.S. Environmental Protection Agency [EPA] National Institutes of Environmental Health Sciences [NIEHS] National Toxicology Program [NTP] U.S. Food and Drug Administration [FDA] Tox21 Assay Overview: Cytochrome P450 (CYP) enzymes are membrane-bound hemeproteins that play a key role in metabolism of drugs and xenobiotics. Evaluation of the effect of chemicals on CYP isozymes is useful to minimize the adverse drug reactions and toxicities in drug development process. Tox21 chemicals were tested for their effect on CYP enzyme activities by using P450-Glo (TM) screening systems (Promega Corporation, Madison, WI). These systems provide a luminescent method containing proluciferin substrates and are converted to luciferin products by CYP isozymes. The luciferin products formed are detected with a luciferin detection reagent, and the amount of light produced is proportional to CYP activity. P450-Glo (TM) CYP2D6 screening system (Catalog. No. V9890) was used to detect the compounds that interfere in CYP2D6 activity.
# Tox21 Assay Protocol Summary: Two ul of enzyme-substrate mix was dispensed into medium binding white/solid 1536-well plates (Greiner Bio-One North America Inc., Monroe, NC) using a BioRaptr Flying Reagent Dispenser (FRD, Beckman Coulter, Brea, CA). […] The assay plates were incubated at room temperature for 10 min. Then 2 ul of NADPH regeneration solution was added to each well of the assay plates using an FRD and incubated at room temperature for 1 h. The reaction was stopped by adding 4 ul of detection reagent using an FRD and after 20 min incubation at room temperature the luminescence signal was measured using a ViewLux plate reader (Perkin Elmer, Shelton, CT). Data were expressed as relative luminescence units.
# Potency means the concentration at half of the fitted maximal effect.
# Chain of Cytochrome P450 2D6 (Homo sapiens) (P10635 whole entry, looked up): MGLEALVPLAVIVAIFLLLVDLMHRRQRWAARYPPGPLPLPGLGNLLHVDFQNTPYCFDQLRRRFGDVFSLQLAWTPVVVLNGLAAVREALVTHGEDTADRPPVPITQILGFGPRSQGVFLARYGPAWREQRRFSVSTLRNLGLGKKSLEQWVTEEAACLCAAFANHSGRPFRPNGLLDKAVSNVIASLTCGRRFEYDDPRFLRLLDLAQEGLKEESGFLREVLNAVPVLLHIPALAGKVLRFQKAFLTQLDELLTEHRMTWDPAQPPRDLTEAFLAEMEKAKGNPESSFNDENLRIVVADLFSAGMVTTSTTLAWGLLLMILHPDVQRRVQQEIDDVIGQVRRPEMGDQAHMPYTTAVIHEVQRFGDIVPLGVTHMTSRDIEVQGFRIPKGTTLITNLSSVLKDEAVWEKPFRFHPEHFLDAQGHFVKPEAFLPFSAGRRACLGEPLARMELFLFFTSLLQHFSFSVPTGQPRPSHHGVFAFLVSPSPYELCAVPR
row,Structure (SMILES),Potency
1,Cc1cc(O)c2ccccc2c1O,17.4 µM (active)
2,CN(C)c1ccc(SC#N)cc1,31.7 µM (active)
3,CCCC(=O)OC[C@@H](OC(=O)CCC)[C@@H](OC(=O)CCC)[C@H](Cn1c2nc(=O)[nH]c(=O)c-2nc2cc(C)c(C)cc21)OC(=O)CCC,8.71 µM (active)
4,[Cl][Bi]([Cl])([c]1ccccc1)([c]1ccccc1)[c]1ccccc1,6.29 µM (active)
5,O=C(O)c1ccc(Cl)c(Cl)c1,inactive
6,CC(C)n1nc(-c2cc3cc(O)ccc3[nH]2)c2c(N)ncnc21,30.9 µM (active)
7,CCC(C)(C)C1CCCCC1OC(C)=O (stereo not given),inactive
8,O=c1[nH]sc2cc(Cl)ccc12,inactive
9,Cc1cc(O)c(Cl)c(C)c1Cl,inactive
10,CC(NN)c1ccccc1 (stereo not given),15.1 µM (active)
11,C/C(=C(/OCCOc1ccc(Cl)cc1)c1ccc(Cl)cc1Cl)n1ccnc1,1.55 µM (active)
12,COc1ccc(CN2CCN(C(c3ccc(F)cc3)c3ccc(F)cc3)CC2)c(OC)c1OC,4.9 µM (active)
13,CCCCCCCCCCCCCCCC[N+](C)(C)CCN(Cc1ccc(OC)cc1)c1ncccn1,15.5 µM (active)
14,CN1CCC(Nc2ncc3ncnc(Nc4ccc(F)c(Cl)c4)c3n2)CC1,6.92 µM (active)
15,Clc1ccccc1C(c1ccccc1)(c1ccccc1)n1ccnc1,39.9 µM (active)
16,OC1(c2ccc(Cl)c(C(F)(F)F)c2)CCN(CCCC(c2ccc(F)cc2)c2ccc(F)cc2)CC1,4.9 µM (active)
17,O=C(O)c1cc(O)c2c(c1)C(=O)c1cccc(O)c1C2=O,inactive
18,NNc1nc(-c2ccc(N)cc2)cs1,71 µM (active)
19,Cc1nc(-c2ccc3c(c2)CCN(CCC2CCC(NC(=O)/C=C/c4ccc(F)cc4)CC2)CC3)no1 (stereo not given),inactive
20,CCCCCCCCCCC=O,inactive

row,Structure (SMILES),Potency
1,COc1cc(-c2ccc(N=C=O)c(OC)c2)ccc1N=C=O,inactive
2,CCCC(c1cc(C(C)(C)C)c(O)cc1C)c1cc(C(C)(C)C)c(O)cc1C,28.6 µM (active)
3,O=C(Nc1cccc(C(F)(F)F)c1)c1cc(Br)cc(Br)c1O,inactive
4,O=c1cccccc1O,inactive
5,CCN(C(=O)N(CC)c1ccccc1)c1ccccc1,inactive
6,Clc1ccc(C(Cn2ccnc2)OCc2ccc(Sc3ccccc3)cc2)c(Cl)c1 (stereo not given),0.389 µM (active)
7,O=C1CCCCCN1SSN1CCCCCC1=O,inactive
8,CCCCC(CC)COP(=O)(O)OCC(CC)CCCC (stereo not given),50.2 µM (active)
9,CSc1cnc(C)cn1,inactive
10,C=C(C)C(=O)OCC[N+](C)(C)C,inactive
11,COCCCC/C(=N\OCCN)c1ccc(C(F)(F)F)cc1,1.95 µM (active)
12,Nc1ccc2c3c(cccc13)-c1ccccc1-2,inactive
13,CCCC/C=C/CCCCO,inactive
14,Oc1cc2ccccc2c2ccccc12,2.24 µM (active)
15,Oc1ccc(Cl)cc1Sc1cc(Cl)ccc1O,inactive
16,O=[N+]([O-])c1cc(Cl)c(Cl)c(Cl)c1Cl,inactive
17,CCOC(=O)c1nc(C(Cl)(Cl)Cl)n(-c2ccc(Cl)cc2Cl)n1,14.2 µM (active)
18,N#CC1(c2ccc(F)cc2)CCC(=O)CC1,inactive
19,C[C@H](CCC(=O)O)[C@H]1CC[C@H]2[C@@H]3CC[C@@H]4C[C@H](O)CC[C@]4(C)[C@H]3CC[C@]12C,inactive and 35.6 µM (active)
20,Cc1[nH]cnc1C[C@H]1CCc2c(C)c3ccccc3n2C1=O,4.37 µM (active)
